Reference: PubChem BioAssay (NCI)
About 79,000 compounds went through this panel and 15% of them were active in at least one assay; those are over-represented in the sample as a whole. No stated cut-off is given here; in the data, active means growth inhibition above about 70%; inactive means the rest.

Key:
[1] = NCI Yeast Anticancer Drug Screen. Data for the rad50 strain (AID 155);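 further: 0% = growth of vehicle-only cultures of the same strain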; conditions: S. cerevisiae rad50 strain growth inhibition; at 50.0 µM; hits give high values
Procedure, shortened: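 A DNA repair-deficient yeast mutant serves as the test organism; compound-induced growth inhibition is calculated against vehicle-treated cells.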

[2] = NCI Yeast Anticancer Drug Screen. Data for the mec2-1 strain (AID 157); conditions: S. cerevisiae mec2-1 strain, at 50.0 µM, hits give high values
Procedure, shortened: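 Test agents were screened against the mec2-1 yeast strain, with defined DNA repair or cell cycle alteration. Growth was scored as inhibition against vehicle-only controls.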

[3] = NCI Yeast Anticancer Drug Screen. Data for the sgs1 mgt1 strain (AID 161);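 further: 0% = growth of cultures given vehicle only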; conditions: S. cerevisiae sgs1 mgt1 strain, at 50.0 µM, hits give high values
Procedure, shortened: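 Mutant yeast exposed to compound; growth scored against vehicle-only wells.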

[4] = NCI Yeast Anticancer Drug Screen. Data for the cln2 rad14 strain (AID 165);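 further: 0% = growth equal to vehicle treated cultures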; conditions: S. cerevisiae cln2 rad14 strain, at 50.0 µM, hits give high values
Procedure, shortened: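 Growth of compound-exposed yeast (cln2 rad14 genotype) measured and expressed as inhibition relative to vehicle.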

[5] = NCI Yeast Anticancer Drug Screen. Data for the bub3 strain (AID 167); conditions: S. cerevisiae bub3 mutant strain, at 50.0 µM, hits give high values
Procedure, shortened: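 Inhibition values come from growth of compound-treated mutant yeast normalised to vehicle-treated controls.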

[6] = NCI Yeast Anticancer Drug Screen. Data for the mlh1 rad18 strain (AID 175); conditions: S. cerevisiae mlh1 rad18 strain growth inhibition; at 50.0 µM; hits give high values
Procedure, shortened: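 In this whole-cell yeast screen, a strain with altered DNA damage repair is challenged with compound, and its growth is measured against matched vehicle-treated controls.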

Measured: growth inhibition

N#Cc1ccc2c(c1)Sc1ccccc1N2
inactive: [1] 7.5% | [2] 3.05% | [3] -2.9% | [4] -43.4% | [5] -31% | [6] 21.7%

COC(=O)c1c([N+](=O)[O-])ncn1[C@H]1OC[C@@H](OC(C)=O)[C@@H](OC(C)=O)[C@@H]1OC(C)=O
inactive: [1] -24.8% | [2] -8.6% | [3] -20.9% | [4] -0.8% | [5] -5.5% | [6] 1.55%

CC(=O)c1cc([N+](=O)[O-])c(N)s1
inactive: [1] 7.35% | [2] -3.2% | [3] -13.2% | [4] 5.25% | [5] -4.15% | [6] -3.8%

CCN(CC)c1ccc(NCC(O)c2cc(Cl)ccc2OC)cc1 (centres undefined)
inactive: [1] -11.8% | [2] -5.75% | [3] 15.6% | [4] 22.8% | [5] -6.3% | [6] -1.65%

Nc1cccc(S(=O)(=O)O)c1
inactive: [1] -27.1% | [2] -10.8% | [3] -36.2% | [4] -37.1% | [5] -13.8% | [6] -5.2%

COc1ccc(OC)c(C(=O)c2cccc(C(=O)c3cc(OC)ccc3OC)n2)c1
inactive: [1] 20.9% | [2] 6.25% | [3] 42.5% | [4] -21.8% | [5] -30.4% | [6] 20.6%

CC(C)NC(=O)c1ccccc1Sc1ccccc1CN(C)C(C)C
inactive: [1] -11.3% | [2] 5.5% | [3] 7.1% | [4] 6.55% | [5] 8.9% | [6] 6.75%

CC(=O)Nc1nc(NC(C)=O)c2nc(C)cnc2n1
inactive: [1] 4.45% | [2] 20.6% | [3] -2.35% | [4] 24.4% | [5] 10.6% | [6] 25.2%

CCC(CO)(CO)[N+](=O)[O-]
inactive: [1] 10.2% | [2] -2% | [3] -20.5% | [4] 5% | [5] 16.8% | [6] 7.25%

CC(=O)n1cc(CC(C)O)c(=O)[nH]c1=O (centres undefined)
inactive: [1] -2.45% | [2] -21% | [3] -16.2% | [4] 4.85% | [5] -13.2% | [6] -28.1%

C(=C(c1ccccc1)c1ccccc1)=C(c1ccccc1)c1ccccc1
inactive: [1] 30.8% | [2] 12.9% | [3] 24.6% | [4] -15.4% | [5] 4.95% | [6] 32%

[Cl][Pt+2][Cl].[NH-]CC(C[NH-])(Cc1ccccc1)Cc1ccccc1
inactive: [1] -0.55% | [2] -13.9% | [3] -2.2% | [4] 15.1% | [5] -18.2% | [6] -38.6%

Nc1nc(N)nc(-c2ccccc2NC(=O)c2ccccc2N)n1
inactive: [1] 2.15% | [2] 14.3% | [3] -0.25% | [4] 8.5% | [5] 6.85% | [6] 18%

O=C(Cl)c1ccc2ccccc2c1
inactive: [1] 45.8% | [2] 8.3% | [3] 3% | [4] -43% | [5] -20.4% | [6] 29.4%

CCCCOC(=O)NC(=O)c1cn(CCCOC(=O)CCCCCCCCC(=O)OCCCn2cc(C(=O)NC(=O)OCCCC)c(=O)n(C)c2=O)c(=O)n(C)c1=O
inactive: [1] -3.9% | [2] -10.9% | [3] -10.7% | [4] 12.2% | [5] 14.3% | [6] -5.55%

C=C(C)CS(=O)(=O)Cc1ccccc1
inactive: [1] 14.6% | [2] -10.1% | [3] -1.8% | [4] -40.9% | [5] -4.55% | [6] 7.6%

CCC[CH2][Ge]([Cl])([Cl])[CH2]CCC
inactive: [1] 28.6% | [2] 30.8% | [3] 30.9% | [4] 14.9% | [5] 40.9% | [6] 33.4%

Cc1cc2c3ccccc3n(C)c2c2c1C(=O)c1ccccc1C2=O
inactive: [1] 15.8% | [2] 28% | [3] 3.3% | [4] 5.45% | [5] 17.4% | [6] 11.2%

CC1(C)CCCCC1=O
inactive: [1] -0.15% | [2] -1.8% | [3] 7.1% | [4] 22.1% | [5] 26.1% | [6] -14.3%
